For 20 molecules, growth inhibition results are on record in PubChem BioAssay (NCI).

Assay [1] can be described thus: NCI Yeast Anticancer Drug Screen. Data for the rad50 strain (AID 155).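 Also: 0% = growth of vehicle-only cultures of the same strain.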 As to conditions: S. cerevisiae rad50 strain growth inhibition; at 50.0 µM; hits give high values. In a few lines: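 Yeast carrying a defined DNA repair defect were exposed to test compounds, and growth was compared with vehicle-treated controls to give percent inhibition.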
Assay [2] can be described thus: NCI Yeast Anticancer Drug Screen. Data for the mec2-1 strain (AID 157). As to conditions: S. cerevisiae mec2-1 strain, at 50.0 µM, hits give high values. In a few lines:
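Test agents were screened against the mec2-1 yeast strain, with defined DNA repair or cell cycle alteration. Growth was scored as inhibition against vehicle-only controls.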

Assay [3] can be described thus: NCI Yeast Anticancer Drug Screen. Data for the sgs1 mgt1 strain (AID 161).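 Also: 0% = growth of cultures given vehicle only.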 As to conditions: S. cerevisiae sgs1 mgt1 strain, at 50.0 µM, hits give high values. An outline of the steps: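 Mutant yeast exposed to compound; growth scored against vehicle-only wells.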
The nature of assay [4]: NCI Yeast Anticancer Drug Screen. Data for the cln2 rad14 strain (AID 165).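 Also: 0% = growth equal to vehicle treated cultures.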 As to conditions: S. cerevisiae cln2 rad14 strain, at 50.0 µM, hits give high values. An outline of the steps: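 Growth of compound-exposed yeast (cln2 rad14 genotype) measured and expressed as inhibition relative to vehicle.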
The nature of assay [5]: NCI Yeast Anticancer Drug Screen. Data for the bub3 strain (AID 167). As to conditions: S. cerevisiae bub3 mutant strain, at 50.0 µM, hits give high values. In a few lines:
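Compounds were applied to a genetically altered yeast strain carrying a cell-cycle control defect. Growth inhibition was scored against vehicle-treated controls.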

Assay [6] can be described thus: NCI Yeast Anticancer Drug Screen. Data for the mlh1 rad18 strain (AID 175). As to conditions: S. cerevisiae mlh1 rad18 strain growth inhibition; at 50.0 µM; hits give high values. In a few lines: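 In this whole-cell yeast screen, a strain with altered DNA damage repair is challenged with compound, and its growth is measured against matched vehicle-treated controls.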

SMILES strings stand for the structures. Compounds without any hit were thinned out: in the full panel of roughly 79,000, 15% have a hit. Unmarked numbers belong to inactive results. Calls of active or inactive are those of the source. Rule as the data show it: active = growth inhibition above about 70%; inactive = the rest.

As for `COc1cc(/C=N\NS(=O)(=O)c2ccc(N)cc2)ccc1O`, the growth inhibition was 10.1% in assay [1]; -18.3% in assay [2]; 5.05% in assay [3]; 9.55% in assay [4]; -24.8% in assay [5]; 17.1% in assay [6].
As for `O=C(NCc1ccco1)Nc1ccc(Cl)cc1`, the growth inhibition is -29.5% in assay [1]; -0.8% in assay [2]; 0.6% in assay [3]; -51.4% in assay [4]; 14.5% in assay [5]; -2.7% in assay [6].
Regarding `NCCSSCCCCSSCCN`, the growth inhibition in assay [1] was -8.95%; in assay [2], -0.7%; in assay [3], -13.7%; in assay [4] it was -43.2%; in assay [5], -1.2%; in assay [6] it was -1.9%.
In the case of `COc1c(OC2OC(CO)C(O)C(O)C2O)cc2occ(-c3ccc4c(c3)OCO4)c(=O)c2c1O` (stereo not given), the growth inhibition was 23.6% in assay [1]; -9.7% in assay [2]; -10% in assay [3]; 4.6% in assay [4]; 12.1% in assay [5]; 18.6% in assay [6].
`Cc1ccccc1-c1c(N)nc(N)nc1C(=O)Nc1nccs1`: the growth inhibition in assay [1] was -26.6%; in assay [2] it was -36.2%; in assay [3] it was -39.6%; in assay [4], -3.85%; in assay [5], -28.1%; in assay [6], -7.9%.
As to `CCCCCCCCCCCCCCCC[N+](C)(C)CCN`, the growth inhibition in assay [1] is 98.9% (active); in assay [2] it was 50.8%; in assay [3], 58.4%; in assay [4], 73.4% (active); in assay [5], 49.2%; in assay [6] it was 59.7%.
As for `Clc1ccc2c(c1)nc(-c1ccccn1)n2CCc1ccncc1`, the growth inhibition in assay [1] was 3.75%; in assay [2], 0.05%; in assay [3] it was 2.4%; in assay [4], -16.4%; in assay [5], -13.4%; in assay [6], 13.8%.
Turning to `CC1=C2CCCCC2(C)C=C(C(=O)O)C1=O` (stereo not given), the growth inhibition was 22.2% in assay [1]; 50.5% in assay [2]; 18.8% in assay [3]; 34.6% in assay [4]; 12.2% in assay [5]; 23.4% in assay [6].
Consider `S=c1cn[nH]c2ccccc12`, for which the growth inhibition is 16% in assay [1]; 40.1% in assay [2]; 16.9% in assay [3]; 7.85% in assay [4]; 49.6% in assay [5]; 37.6% in assay [6].
In the case of `COC(=O)/C(=N/O)C(C(=O)OC)C(=O)C(=O)Nc1c(Cl)cc(C)cc1S(=O)(=O)O` (stereo not given), the growth inhibition in assay [1] was 6.4%; in assay [2], 4.35%; in assay [3], -22.4%; in assay [4] it was -14.1%; in assay [5], -2.9%; in assay [6], 8.15%.
Regarding `C(=Nc1ccc2c(c1)Cc1ccccc1-2)c1ccc2c(c1)OCO2`, the growth inhibition in assay [1] was 8.75%; in assay [2] it was -10.1%; in assay [3], 9.75%; in assay [4], -2.1%; in assay [5], 3.05%; in assay [6], 15.4%.
For `FC(F)(F)c1nc2ccccc2[nH]1`, the growth inhibition in assay [1] was 16.9%; in assay [2], -1.4%; in assay [3], 9.55%; in assay [4], 14.8%; in assay [5] it was -1.65%; in assay [6] it was 13.3%.
`CC12CCC3C(CCC4CC(OC5CCCCO5)CCC43C)C1CC/C2=C/C#N` (stereo not given): the growth inhibition is 29.4% in assay [1]; -7.5% in assay [2]; 10.1% in assay [3]; 10.3% in assay [4]; 1.75% in assay [5]; -2.65% in assay [6].
Consider `Nc1nc(C(=O)O)c([N+](=O)[O-])c(=O)[nH]1`, for which the growth inhibition was -31.6% in assay [1]; -13.7% in assay [2]; -14.4% in assay [3]; -20.5% in assay [4]; -6.9% in assay [5]; -11.8% in assay [6].
With `O=C(O)C(=C\c1ccccc1)/C(=C\c1ccccc1)C(=O)OCc1ccccc1`, the growth inhibition is 16.9% in assay [1]; 5.3% in assay [2]; 19.9% in assay [3]; -0.4% in assay [4]; 47.5% in assay [5]; 8.4% in assay [6].
With `CCOC(=O)C(=CNC(=S)c1ccncc1)C(=O)OCC`, the growth inhibition in assay [1] is -41.6%; in assay [2] it was -64.5%; in assay [3] it was -25.8%; in assay [4] it was 18.9%; in assay [5] it was -6.6%; in assay [6], -36%.
On to `CC(=O)Nc1ccc2c(c1)N(O)C(=O)C2(C)C`, for which the growth inhibition was 7.9% in assay [1]; 6.3% in assay [2]; 11.4% in assay [3]; -36.1% in assay [4]; 5.5% in assay [5]; -0.6% in assay [6].
For the molecule `Cc1ccnc(NS(=O)(=O)c2ccc(N=Cc3ccccc3O)cc2)n1`, the growth inhibition was -28.4% in assay [1]; -20.1% in assay [2]; -13.9% in assay [3]; -40.4% in assay [4]; -36.2% in assay [5]; -0.5% in assay [6].
For the molecule `O=C(/C=C/c1ccccc1)NC(=S)Nc1ccc(F)c([N+](=O)[O-])c1`, the growth inhibition was 7.6% in assay [1]; 6.05% in assay [2]; 7.85% in assay [3]; 12.7% in assay [4]; 21.6% in assay [5]; 12.2% in assay [6].
Turning to `CC1(C)CCC(=O)OC1C[N+](=O)[O-]` (stereo not given), the growth inhibition in assay [1] was 39.8%; in assay [2], -10.8%; in assay [3], 24.2%; in assay [4] it was 11.8%; in assay [5], 0.3%; in assay [6], 39.4%.
